The results in this text go back to PubChem BioAssay (Tox21).

The nature of assay [1]: qHTS RealTime-Glo MT Cell Viability Assay in HEK293 cells - 8 hour (AID 1224887). Further: top concentration of the series differs between compounds; nearly all actives have a fitted effect of over 50% in size. Summed up: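 Luminescence, which tracks viable cell number through reduction of the prosubstrate to a NanoLuc substrate, was read over continuous 37 C culture. Cells (600/well) were premixed with reagent and rested 5 h before 23 nL of compound in DMSO was pinned.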
On the technique in general: Quantitative high-throughput screening tests each substance at several concentrations.

A short description of assay [2]: A CellTox Green Cytotoxicity Assay to monitor cytotoxicity in HEK293 cells - 16 hour (AID 1224888). Further: nearly all actives have a fitted effect of over 35% in size. Summed up: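 Fluorescence from a DNA-binding dye excluded by viable cells was measured repeatedly in the same HEK293 wells (600 cells/well) during continuous compound exposure at 37 C. Each assay gives one read point: 0, 8, 16, 24, 32 or 40 h.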
Assay [3] can be described thus: qHTS RealTime-Glo MT Cell Viability Assay in HepG2 cells - 0 hour (AID 1224889). Further: nearly all actives have a fitted effect of over 50% in size. Summed up:
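Compound treatment began 5 h after plating HepG2 cells (600/well) with NanoLuc luciferase and prosubstrate. Plates stayed at 37 C for 40 h; luminescence was captured at six time points, 0 h through 40 h.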

The nature of assay [4]: A CellTox Green Cytotoxicity Assay to monitor cytotoxicity in HepG2 cells - 8 hour (AID 1224890). Further: nearly all actives have a fitted effect of over 45% in size. Further: potency means the concentration at half of the fitted maximal effect. The gist of the method: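 Real-time cytotoxicity: fluorescence of a cell-impermeant cyanine dye binding DNA of dead HepG2 cells, measured repeatedly (0–40 h) during compound exposure at 37 C. Cells seeded 600/well with reagent, dosed after 5 h.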
Assay [5] is described as follows: qHTS assay to identify small molecule antagonists of the estrogen receptor alpha (ER-alpha) signaling pathway using the BG1 cell line in the presence of 0.1 nM 17-beta-estradiol - cell viability counter screen (AID 1259241). Further: nearly all actives have a fitted effect of over 40% in size. The gist of the method: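 Estradiol-stimulated (0.1 nM) VM7Luc4E2 cells exposed to compounds 22 hr; viability measured by fluorescence of cleaved CellTiter-Fluor substrate after 30 min.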

Assay [6] deals with Estrogen receptor (Homo sapiens) (UniProt P03372). Description: qHTS assay to identify small molecule antagonists of the estrogen receptor alpha (ER-alpha) signaling pathway using the BG1 cell line in the presence of 0.1 nM 17-beta-estradiol (AID 1259244). Further: nearly all actives have a fitted effect of over 50% in size. The gist of the method: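 Luciferase luminescence (ONE-Glo, 30 min at room temperature) was read after 22 hr at 37C exposure to compounds plus 17beta-estradiol at 0.1 nM final. Cells were VM7Luc4E2 with endogenous ER-alpha and an ERE-driven luciferase, pre-cultured 5 days in hormone-depleted medium.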

Assay [7] in a line: qHTS assay to identify small molecule HDAC inhibitors (AID 1259364). Further: nearly all actives have a fitted effect of over 45% in size. Further: potency means the concentration at half of the fitted maximal effect. Summed up: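 Luminescence read after 30 min room-temperature HDAC-Glo incubation measures cellular class I/II HDAC activity. Compounds were applied for 2 hr at 37 C to HCT-116 wild-type cells seeded the day before.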
Assay [8] is described as follows: qHTS assay to identify small molecule HDAC inhibitors - cell viability counter screen (AID 1259365). Further: series mostly up to about 92 µM; nearly all actives have a fitted effect of over 50% in size. Summed up: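 After overnight seeding at 1,500 cells per well, wild-type HCT-116 cultures took up compounds in DMSO for 2hr at 37 C. Viable cell content came from luminescence with CellTiter-Glo.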
Assay [9] in a line: qHTS assay to identify small molecule agonists of the sonic hedgehog signaling (Shh) pathway - cell viability counter screen (AID 1259366). Further: nearly all actives have a fitted effect of over 50% in size. Summed up: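 Same-well cytotoxicity read. Gli1-Luc reporter 3T3 cells; compounds 24hr, 37C/5% CO2; CellTiter-Fluor fluorescence.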
Assay [10] is described as follows: qHTS assay to identify small molecule antagonists of the sonic hedgehog signaling (Shh) pathway - cell viability counter screen (AID 1259367). Further: nearly all actives have a fitted effect of over 55% in size. Summed up:
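Conditioned medium drove Shh signaling in 3T3 Gli1-Luc cells exposed to compounds at 37C and 5% CO2. Viability was determined from CellTiter-Fluor fluorescence, with reagent incubated 1 hr after 23 hr of treatment.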

Assay [11] is described as follows: qHTS assay to identify small molecule agonists of the sonic hedgehog signaling (Shh) pathway (AID 1259368; calls by dose curve;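 further: NIH/3T3-derived 3T3Gli1-Luc cells carrying a stable Gli1-driven firefly luciferase reporter; series mostly up to about 92 µM; nearly all actives have a fitted effect of over 15% in size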). Summed up:
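Luminescence was read after 30 min at room temperature with luciferase reagent. Before that, 3T3Gli1-Luc cells (NIH/3T3 clone, stable Gli1-Luc reporter; 2,000/well) were exposed to compounds for 24 hr at 37C, 5% CO2, compounds being added 4 hr post-plating.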

A short description of assay [12]: qHTS assay to identify small molecule antagonists of the sonic hedgehog signaling (Shh) pathway (AID 1259369; calls by dose curve; further: nearly all actives have a fitted effect of over 45% in size). Summed up:
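Antagonist mode: compound added to 3T3 Gli1-Luc cells followed by conditioned-medium stimulation, 24 h at 37 C, 5% CO2. Inhibition taken as loss of Gli1-driven luciferase luminescence.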

In assay [13] the target is Estrogen receptor beta (Homo sapiens) (UniProt Q92731). Description: qHTS assay to identify small molecule agonists of the estrogen receptor beta (ER-beta) signaling pathway (AID 1259377; active means well fitted activation curve with a large enough effect in the signal ratio in the repeat runs, not every such curve was filed as active; the % refers to the signal ratio). The gist of the method: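 Read-out: beta-lactamase FRET fluorescence. Cell line: ER-beta-UAS-bla HEK293T in 2% charcoal-stripped FBS. Exposure: 16 hr at 37C. Substrate step: 2 h at room temperature.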

For assay [14] the target is unchanged. The experiment in a line: qHTS assay to identify small molecule antagonists of the estrogen receptor beta (ER-beta) signaling pathway (AID 1259378; active means well fitted inhibition curve with a large enough effect in the signal ratio in the repeat runs, not every such curve was filed as active; the % refers to the signal ratio). The gist of the method:
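ER-beta-UAS-bla HEK293T (GripTite) cells in 2% charcoal-stripped FBS medium were preincubated 6 hr at 37C, dosed with compound, then stimulated with 1 nM E2 (final) for 16 hr; beta-lactamase reporter read by B/G FRET fluorescence after 2 hr substrate loading.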

Assay [15] can be described thus: qHTS assay to identify small molecule agonists of the androgen receptor (AR) signaling pathway in the presence of an antagonist - cell viability counter screen (AID 1259379).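 Further: MDA-kb2 human breast cancer cells carrying an MMTV luciferase reporter; series mostly up to about 92 µM; nearly all actives have a fitted effect of over 25% in size.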 Summed up:
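Cytotoxicity counter-screen run in the same wells as the nilutamide-challenged (3.0 µM final) AR agonist assay in MDA-kb2 cells. Compounds tested at 15 concentrations for 16 h, 37 °C without CO2; CellTiter-Fluor fluorescence read.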

The nature of assay [16]: qHTS assay to identify small molecule agonists of the estrogen receptor beta (ER-beta) signaling pathway - cell viability counter screen (AID 1259380). Further: nearly all actives have a fitted effect of over 30% in size. Summed up: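 Cell viability counter screen: CellTiter-Glo luminescence (30 min, room temperature) measured in the same wells as the beta-lactamase readout, after 16 hr compound exposure at 37C of ER-beta-bla HEK293T cells in 2% charcoal-stripped FBS medium.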

The nature of assay [17]: qHTS assay to identify small molecule antagonists of the androgen receptor (AR) signaling pathway using the MDA cell line in the presence of 0.5 nM R1881 - cell viability counter screen (AID 1259242). Further: nearly all actives have a fitted effect of over 45% in size. Summed up: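 Live-cell protease activity was measured by CellTiter-Fluor fluorescence after 30 min. Before that, MDA-kb2 MMTV-luciferase cells had 16 hr at 37C without CO2, exposed to test compounds and 0.5 nM R1881 final.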

Records with an inconclusive call do not appear. Calls of active or inactive are those of the source. Unless noted, the call rests on the fitted dose curve; in most records, active means well fitted curve in the direction sought with a large enough effect in the repeat runs; inconclusive means weak or mixed curves; inactive means no such curve, though single readings can be large; an effect the other way counts as inactive or inconclusive.

Chain of Estrogen receptor beta (Homo sapiens) (Q92731 whole entry, looked up): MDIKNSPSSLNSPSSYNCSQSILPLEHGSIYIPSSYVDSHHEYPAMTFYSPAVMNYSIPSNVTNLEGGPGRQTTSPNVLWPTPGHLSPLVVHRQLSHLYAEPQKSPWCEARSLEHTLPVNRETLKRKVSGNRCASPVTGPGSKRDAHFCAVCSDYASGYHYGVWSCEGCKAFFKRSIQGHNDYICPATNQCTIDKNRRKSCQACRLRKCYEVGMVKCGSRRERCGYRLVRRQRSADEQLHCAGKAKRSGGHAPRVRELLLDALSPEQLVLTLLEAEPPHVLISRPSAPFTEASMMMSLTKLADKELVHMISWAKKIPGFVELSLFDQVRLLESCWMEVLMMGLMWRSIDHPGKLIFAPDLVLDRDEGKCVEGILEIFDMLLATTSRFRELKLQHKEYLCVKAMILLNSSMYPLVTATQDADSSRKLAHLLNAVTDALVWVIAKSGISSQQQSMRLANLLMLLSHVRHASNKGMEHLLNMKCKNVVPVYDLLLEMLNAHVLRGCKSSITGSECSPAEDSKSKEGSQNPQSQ
Chain of Estrogen receptor (Homo sapiens) (P03372 whole entry, looked up): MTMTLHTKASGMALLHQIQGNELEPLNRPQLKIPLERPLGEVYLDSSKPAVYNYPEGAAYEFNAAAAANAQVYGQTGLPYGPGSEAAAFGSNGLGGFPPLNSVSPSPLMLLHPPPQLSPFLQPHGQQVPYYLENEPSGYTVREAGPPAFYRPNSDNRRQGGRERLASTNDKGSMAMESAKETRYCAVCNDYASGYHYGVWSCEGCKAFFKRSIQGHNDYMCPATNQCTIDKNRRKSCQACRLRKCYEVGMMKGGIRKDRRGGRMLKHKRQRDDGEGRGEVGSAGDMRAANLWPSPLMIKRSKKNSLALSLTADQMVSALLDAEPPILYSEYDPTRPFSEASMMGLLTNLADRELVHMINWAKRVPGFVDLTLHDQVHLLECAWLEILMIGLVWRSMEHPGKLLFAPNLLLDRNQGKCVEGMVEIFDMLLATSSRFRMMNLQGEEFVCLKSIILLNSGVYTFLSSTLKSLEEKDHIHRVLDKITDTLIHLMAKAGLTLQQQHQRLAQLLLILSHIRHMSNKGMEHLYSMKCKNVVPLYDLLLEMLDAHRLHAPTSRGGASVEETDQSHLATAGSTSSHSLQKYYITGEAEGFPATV

Regarding `O=C1CCC(=O)N1Cl`, the Potency entry in assay [1], in assay [2], in [3], in assay [4], in [7] and in [12] was “inactive” throughout. The Potency result in assay [13] and in assay [14] was “inactive” each time. Further, the outcome in assay [5], in [6], in assay [8], in [9], in [10] and in [11] was inactive. Further, the result in [15] and in [16] was inactive.

For the compound `O=C(O)CONC(=O)c1ccccc1`, the Potency result in assay [1], in assay [2], in assay [3], in assay [4], in assay [7] and in assay [12] was “inactive” in each case. Also, the outcome in assay [5], in assay [17], in assay [8], in [9], in assay [10] and in assay [11] was inactive. Also, the outcome in assay [15] and in [16] was inactive.

In the case of `C=CCCCCCCCCC(=O)OCCCC`, the Potency result in [1], in assay [2], in assay [4], in assay [7], in [12] and in assay [13] was “inactive” each time. Also, in assay [14], the Potency result is “inactive”. The result in assay [5], in [17], in assay [6], in assay [8], in assay [9] and in [10] was inactive. The result in assay [11], in assay [15] and in assay [16] was inactive.

Take `CCCC(CC)c1ccccc1` (centres undefined): the Potency result in [1], in assay [2], in [3], in assay [4], in assay [7] and in assay [12] was “inactive” in each case. Also, the Potency entry in [13] and in [14] was “inactive” each time. Besides, the outcome in assay [5], in assay [6], in assay [8], in [9], in assay [10] and in [11] was inactive. The outcome in [15] and in assay [16] was inactive.

On to `CC(C)=CCC/C(C)=C/COC=O`, for which the Potency result in assay [1], in [2], in [3], in assay [4], in [7] and in assay [12] was “inactive” each time. Besides, the Potency result in [13] and in assay [14] was “inactive” each time. For the same compound, the result in [5], in assay [8], in [9], in assay [10], in [11] and in [15] was inactive. For the same compound, the outcome in assay [16] was inactive.

Regarding `CC/C=C\CCOC(=O)c1ccccc1O`, the Potency entry in [1], in assay [2], in [3], in assay [12], in [13] and in assay [14] was “inactive” each time. Moreover, the result in [5], in [17], in [6], in assay [8], in assay [9] and in [10] was inactive. Moreover, the outcome in assay [11], in assay [15] and in assay [16] was inactive. Moreover, the Potency in assay [7] was 15.4 µM (active).

`C/C=C(\C)C(=O)OCCc1ccccc1`: the Potency result in assay [1], in assay [2], in [3], in [4] and in assay [12] was “inactive” each time. For the same compound, the outcome in assay [5], in assay [17], in [8], in [9], in assay [10] and in assay [11] was inactive. Moreover, the result in [15] and in assay [16] was inactive.

With `CCCCCC(C)O` (centres undefined), the Potency entry in [1], in assay [2], in assay [4], in assay [7] and in assay [12] was “inactive” in each case. Besides, the result in assay [5], in [17], in assay [6], in [8], in assay [9] and in [10] was inactive. Besides, the compound was classed as inactive in assay [11], in assay [15] and in assay [16].

As to `CCCC(=O)OCCC(C)CCC=C(C)C` (centres undefined), the Potency entry in [1], in [2], in assay [4], in [13] and in [14] was “inactive” each time. Also, the outcome in assay [5], in [17], in assay [8], in assay [9], in [10] and in assay [11] was inactive. Moreover, in assay [15], the outcome was inactive.

As to `CC(C)CO`, the Potency result in [1], in assay [3], in [4], in [7], in assay [12] and in assay [13] was “inactive” throughout. Besides, the result in assay [5], in [17], in assay [6], in assay [8], in assay [9] and in assay [10] was inactive. The compound was called inactive in assay [11], in [15] and in assay [16].

Turning to `CCCCCCC1(C)CCC(=O)O1` (centres undefined), the Potency result in assay [1], in [2], in assay [4], in assay [7] and in assay [12] was “inactive” throughout. Also, the result in assay [5], in assay [17], in assay [6], in assay [8], in assay [9] and in [10] was inactive. Further, the compound was classed as inactive in [11], in [15] and in assay [16].

Regarding `CCCc1ccc(O)cc1`, the Potency entry in assay [1], in assay [2], in [7], in assay [12], in [13] and in assay [14] was “inactive” in each case. The result in assay [5], in assay [17], in assay [6], in [8], in assay [9] and in [10] was inactive. In addition, the outcome in assay [11], in assay [15] and in assay [16] was inactive.

Regarding `CC12CCC(C1)C(C)(C)C2O` (centres undefined), the Potency result in assay [1], in assay [3], in [7], in [12], in assay [13] and in assay [14] was “inactive” throughout. In assay [4], the Potency is 1.95 µM (active). The result in [5], in assay [17], in assay [6], in assay [8], in assay [9] and in assay [10] was inactive. For the same compound, the outcome in [11], in assay [15] and in assay [16] was inactive.

As for `CC(C)OC(=O)CCC(=O)OC(C)C`, the Potency result in assay [1], in [2], in assay [4], in assay [7], in [13] and in [14] was “inactive” each time. For the same compound, the outcome in assay [5], in [17], in [8], in assay [9], in assay [10] and in assay [11] was inactive. Besides, the result in assay [15] and in assay [16] was inactive.

With `O/N=C/C=N/O`, the Potency result in assay [1], in assay [2], in [4], in assay [7], in assay [12] and in assay [13] was “inactive” throughout. Also, in [14], the Potency entry was “inactive”. The result in assay [5], in assay [17], in assay [8], in assay [9], in [10] and in [11] was inactive. The outcome in assay [15] was inactive.

In the case of `CC(=O)O[Si](C)(OC(C)=O)OC(C)=O`, the Potency entry in assay [1], in assay [2], in assay [4], in assay [12], in assay [13] and in assay [14] was “inactive” in each case. In addition, the outcome in assay [5], in assay [17], in assay [8], in assay [9], in assay [10] and in [11] was inactive. Also, the outcome in assay [15] and in [16] was inactive.
